# GCN5L2 inh – qHTS Assay for Inhibitors of GCN5L2. actives 0.21% (n = 390,000). GCN5L2 HAT assay, ThioGlo1 CoA-SH fluorescence. Histone acetyltransferase KAT2A (Homo sapiens), Q92830. AID 504327, 2011. Potency, µM (series often up to 58.9 µM), actives largely listed as inhibitors
#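 Free CoA generated was detected with ThioGlo1 (50uM) fluorescence at Ex340nm/Em540nm, read immediately and after 20 min at room temperature. Enzyme, 20 nM in HEPES pH 7.5 buffer, saw compounds 15 min before adding 75uM H3(1-25) peptide and 70uM acetyl-CoA.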
# VDR inhibitor – Inhibitors of the vitamin D receptor (VDR): qHTS | VDR-SRC2-3 peptide fluorescence polarization, 2 h | Potency, µM, usual class: inhibitors | actives 0.93% (n = 400,000)
# Target sequence (P11473 whole entry, looked up): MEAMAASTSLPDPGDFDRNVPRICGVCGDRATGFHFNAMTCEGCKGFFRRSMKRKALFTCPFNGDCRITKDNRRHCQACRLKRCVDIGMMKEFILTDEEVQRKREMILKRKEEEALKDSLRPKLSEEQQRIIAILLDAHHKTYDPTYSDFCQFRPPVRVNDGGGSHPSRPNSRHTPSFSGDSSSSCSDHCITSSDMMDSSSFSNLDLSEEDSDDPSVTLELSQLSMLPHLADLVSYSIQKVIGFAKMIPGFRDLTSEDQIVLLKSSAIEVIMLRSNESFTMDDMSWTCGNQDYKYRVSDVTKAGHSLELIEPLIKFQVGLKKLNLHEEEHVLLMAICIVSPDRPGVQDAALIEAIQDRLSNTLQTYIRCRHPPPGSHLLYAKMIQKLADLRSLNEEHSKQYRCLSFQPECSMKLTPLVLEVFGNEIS
#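 FP read-out; VDR + SRC2-3 coactivator peptide; 23 nl compound by pintool; 2 h RT incubation; reagents held at 4 deg C, protected from light.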
# PLK1 PBD block – qHTS for Inhibitors of PLK1-PDB (polo-like kinase 1 - polo-box domain): Primary Screen; Serine/threonine-protein kinase PLK1 (Homo sapiens), P53350; Plk1 PBD binding of FITC phosphopeptide, fluorescence polarization; Potency, µM, most hits filed as inhibitors; actives 2.8% (n = 360,000); also: series mostly up to about 57 µM; nearly all actives have a fitted effect of over 65% in size
# TDP1 block – qHTS Assay for Inhibitors of Tyrosyl-DNA Phosphodiesterase (TDP1) | Tyrosyl-DNA phosphodiesterase 1 (Homo sapiens), Q9NUW8 | recombinant TDP1, AlphaScreen DNA substrate cleavage | Potency, µM (titrated, usually from 130 µM), actives largely listed as inhibitors | actives 0.28% (n = 350,000); also: nearly all actives have a fitted effect of over 40% in size
#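 Compounds were preincubated with Tdp1 (1 nM final) for 15 min at room temperature before substrate (15 nM final) started a 5 min reaction; beads (10 ug/ml final) were then added for 10 min before AlphaScreen detection.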
# TDP1 cell CPT – qHTS for Inhibitors of human tyrosyl-DNA phosphodiesterase 1 (TDP1): qHTS in cells in presence of CPT. chicken DT40 Tdp1-/-;hTDP1 cells + 20 nM CPT, ATP luminescence, 48 h. Potency, µM (highest dose often 46.2 µM), hits mostly inhibitors. actives 12% (n = 420,000); also: nearly all actives have a fitted effect of over 55% in size
#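 Chicken DT40 Tdp1-/- cells stably complemented with human TDP1 were seeded at 400 cells/well in medium containing 20 nM camptothecin, exposed to pin-transferred compounds, and grown at 37 °C for at least 48 hr. Viability was read as ATP luminescence.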
# TDP1 cell noCPT – qHTS for Inhibitors of human tyrosyl-DNA phosphodiesterase 1 (TDP1): qHTS in cells in absence of CPT | AID 686978, 2013 | actives 15% (n = 420,000) | DT40 Tdp1-/- hTDP1 cells, no CPT, ATP luminescence, 48 h | Potency, µM (top dose mostly 46.2 µM), usual class: inhibitors; also: nearly all actives have a fitted effect of over 55% in size
#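 DT40 Tdp1-/-;hTDP1 cells, no CPT (DMSO vehicle only), 400 cells/well; compounds pin-transferred; ≥48 hr, 37 °C; CellTiter-Glo 30 min RT dark, luminescence read.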
# A number is an active result; – = inactive; ? = inconclusive; · = no result shown; [ ] = another dose, or the depositor's remark. Sampled rows, rich in hits. Any-hit rate of the full collection: about 18%. Calls follow the shape of the dose curve; as a rule, active = well fitted curve in the direction sought with a large enough effect; inconclusive = small, poorly fitted or top-dose-only effect, or another doubt; inactive = no such curve, though single readings can be large; an effect the other way counts as inactive or inconclusive.
SMILES,GCN5L2 inh,VDR inhibitor,PLK1 PBD block,TDP1 block,TDP1 cell CPT,TDP1 cell noCPT
O=C(NN1C(=O)C2C3c4ccccc4C(c4ccccc43)[C@@H]2C1=O)c1ccccc1 (stereo not given in full),–,–,–,–,–,–
O=C(NC1CCN(Cc2ccccc2)CC1)c1cccc(NS(=O)(=O)c2ccc(Br)cc2)c1,·,–,–,·,18µM,?
O=C1Cc2ccccc2C(=O)N1Nc1ccccc1,·,–,–,·,?,?
COc1cccc(-c2nc(CCl)cs2)c1OC,–,–,–,–,2.3µM,6.5µM
C[C@H](CO)N1C[C@H](C)[C@@H](CN(C)Cc2ccc(F)cc2)Oc2ncc(Br)cc2C1=O,·,·,–,·,–,?
Cc1ccc(S(=O)(=O)NC(=O)C2(C)CCN2C(=O)Cc2cccs2)cc1 (stereo not given),·,·,–,·,–,–
CCOC(=O)c1c(C)[nH]c(CCC(=O)NCc2ccc(N(C)C)cc2)c1C,–,–,·,–,?,18µM
CC(C)(C)NC(=O)CN(C(=O)c1snc(C(=O)NC2CCCCC2)c1N)c1ccccc1F,–,–,–,·,?,21µM
CS(=O)(=O)N1CCN(c2ccc([N+](=O)[O-])c(NCc3ccc(Cl)cc3)c2)CC1,–,–,–,–,26µM,18µM
COc1ccc(-c2nc3scc(CCNS(=O)(=O)c4c(C)noc4C)n3n2)cc1,–,–,·,–,?,?
COc1ccc(CCCNC(=O)C2Cc3c(-c4ccc5c(c4)OCO5)ccnc3O2)cc1 (stereo not given),·,·,–,·,?,?
Cc1ccc(C)c(CC(=O)N2CCCC(c3cc(C(=O)Nc4ccc5c(c4)OCO5)no3)C2)c1 (stereo not given),·,·,–,·,15µM,16µM
COc1ccccc1C(CC(=O)c1ccccc1)C(=O)c1ccccc1 (stereo not given),·,·,–,·,?,?
CCS(=O)(=O)N1CCN(c2ccc([N+](=O)[O-])c(NCc3ccccc3)c2)CC1,–,–,–,–,?,?
CCOC(=O)N1CCN(C(=O)COc2cccc3c2CCN(Cc2ccccc2C)C3=O)CC1,–,–,–,–,?,?
CCC(C)NS(=O)(=O)c1ccc(OCC(=O)N2CCCC2)cc1 (stereo not given),–,–,–,–,–,–
CCCC[n+]1c(/C=C/c2c(OC)cc(OC)cc2OC)ccc2ccccc21,·,·,·,·,0.32µM,0.089µM
S=C(NN=C1CCCCCC1)Nc1ccc(Cl)cc1,–,–,–,–,29µM,29µM
CCn1c(-c2ccccc2F)nc2cc(NC(C)=O)cc(C(=O)N(C)Cc3c(C)nc4ccccn34)c21,·,·,·,·,–,?
O=C(c1ccncc1)N1CCC2(CCCN(c3ccc(-c4ccccc4)cc3)C2)CC1,–,?,·,·,?,?
COc1ccc(N2CCN(C(=O)C3CCCN(S(=O)(=O)c4cccc5cccnc45)C3)CC2)cc1 (stereo not given),–,–,–,–,16µM,?
CCOc1cc(NC(=O)C2CC2)c(OCC)cc1NC(=O)c1ccccn1,–,–,–,–,18µM,18µM
Cc1nn(C(C)C(=O)NCc2ccco2)c(C)c1[N+](=O)[O-] (stereo not given),–,–,–,–,–,–
CCOC(=O)c1nc(Nc2ccc(C(=O)OCC(C)C)cc2)c2ccccc2n1,–,–,·,·,6.51µM,6.51µM
CC(C)=NO[C@@H](C)CN1CCCCc2nc(C)c(C)cc21,·,·,·,–[21 µM],·,·
